Calls of active or inactive are those of the source. The calls were made as follows: active = hit-call score of the fitted dose curve at least 0.9, where 1 is the maximum; inactive = score below 0.9.
Experiments:
[1] = read-out: Interleukin-6 (IL6), IL6 (gene 3569); experiment: BSK_CASM3C_IL6: BioMAP Diversity Plus: CASM3C Assay for Interleukin-6 (IL6) Biomarker Activity for (AID 2283040); details: primary human coronary artery smooth muscle cells; actives raise or lower the signal
[2] = read-out: Tissue plasminogen activator (tPA), PLAT (gene 5327); experiment: BSK_BE3C_tPA: BioMAP Diversity Plus: BE3C Assay for Tissue plasminogen activator (tPA) Biomarker Activity (AID 2283041); details: primary human bronchial epithelial cells; actives raise or lower the signal;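 also: tPA level quantified by ELISA one day after compound addition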
Procedure, shortened: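 Primary human lung bronchial epithelial cultures receive test chemical; after 24 h, tPA is quantified by ELISA, and gain or loss of signal is fitted bidirectionally relative to DMSO baseline.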

[3] = read-out: Interleukin-8 (IL8), CXCL8 (gene 3576); experiment: BSK_CASM3C_IL8: BioMAP Diversity Plus: CASM3C Assay for Interleukin-8 (IL8) Biomarker Activity (AID 2283042); details: primary human coronary artery smooth muscle cells; actives raise or lower the signal;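 also: IL-8 protein level quantified by ELISA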
[4] = read-out: Human Leukocyte Antigen - DR isotype (HLADR), HLA-DRA (gene 3122); experiment: BSK_CASM3C_HLADR: BioMAP Diversity Plus: CASM3C Assay for Human Leukocyte Antigen - DR isotype (HLADR) Biomarker Activity (AID 2283043); details: primary human coronary artery smooth muscle cells; actives raise or lower the signal;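 also: cell-surface HLA-DR protein level quantified by ELISA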
[5] = read-out: Macrophage colony-stimulating factor (MCSF), CSF1 (gene 1435); experiment: BSK_CASM3C_MCSF: BioMAP Diversity Plus: CASM3C Assay for Macrophage colony-stimulating factor (MCSF) Biomarker Activity (AID 2283044); details: primary human coronary artery smooth muscle cells; actives raise or lower the signal;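 also: M-CSF protein amount quantified by ELISA after 24 h exposure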
[6] = read-out: Low-density lipoprotein receptor (LDLR), LDLR (gene 3949); experiment: BSK_CASM3C_LDLR: BioMAP Diversity Plus: CASM3C Assay for Low-density lipoprotein receptor (LDLR) Biomarker Activity (AID 2283045); details: primary human coronary artery smooth muscle cells; actives raise or lower the signal;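 also: LDLR protein level on the cell surface quantified by ELISA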
[7] = read-out: Monocyte Chemoattractant Protein-1 (MCP1), CCL2 (gene 6347); experiment: BSK_CASM3C_MCP1: BioMAP Diversity Plus: CASM3C Assay for Monocyte Chemoattractant Protein-1 (MCP1) Biomarker Activity (AID 2283046); details: primary human coronary artery smooth muscle cells; actives raise or lower the signal;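 also: MCP-1 level quantified by ELISA 24 h after dosing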
[8] = BSK_CASM3C_Proliferation: Cell Proliferation Assessment in the BioMAP Diversity Plus: CASM3C Assay (AID 2283047); details: primary human coronary artery smooth muscle cells;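 also: sulforhodamine B total protein stain as relative cell number at 560 nm; sub-confluent cells exposed 48 h before staining; fitted both ways against DMSO so gain or loss of cell number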
[9] = read-out: Monokine induced gamma interferon (MIG), CXCL9 (gene 4283); experiment: BSK_CASM3C_MIG: BioMAP Diversity Plus: CASM3C Assay for Monokine induced gamma interferon (MIG) Biomarker Activity (AID 2283048); details: primary human coronary artery smooth muscle cells; actives raise or lower the signal;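 also: MIG protein level measured by ELISA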
[10] = read-out: serum amyloid A (SAA), SAA1 (gene 6288); experiment: BSK_CASM3C_SAA: BioMAP Diversity Plus: CASM3C Assay for serum amyloid A (SAA) Biomarker Activity (AID 2283049); details: primary human coronary artery smooth muscle cells; actives raise or lower the signal;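 also: SAA protein level quantified by ELISA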
[11] = BSK_CASM3C_SRB: Viability Assessment in the BioMAP Diversity Plus: CASM3C Assay (AID 2283050); details: primary human coronary artery smooth muscle cells;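 also: total protein by SRB staining as cytotoxicity measure in parallel cultures; cells exposed to compound for 24 h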
[12] = read-out: Thrombomodulin, THBD (gene 7056); experiment: BSK_CASM3C_Thrombomodulin: BioMAP Diversity Plus: CASM3C Assay for Thrombomodulin Biomarker Activity (AID 2283051); details: primary human coronary artery smooth muscle cells; actives raise or lower the signal;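 also: thrombomodulin protein level measured by ELISA 24 h after dosing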
[13] = read-out: Tissue Factor, F3 (gene 2152); experiment: BSK_CASM3C_TissueFactor: BioMAP Diversity Plus: CASM3C Assay for Tissue Factor Biomarker Activity (AID 2283052); details: primary human coronary artery smooth muscle cells; actives raise or lower the signal;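 also: cell surface tissue factor protein level read by ELISA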
[14] = read-out: Urokinase-type plasminogen activator receptor (uPAR), PLAUR (gene 5329); experiment: BSK_CASM3C_uPAR: BioMAP Diversity Plus: CASM3C Assay for Urokinase-type plasminogen activator receptor (uPAR) Biomarker Activity (AID 2283054); details: primary human coronary artery smooth muscle cells; actives raise or lower the signal;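 also: cell-surface uPAR protein level quantified by ELISA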
[15] = read-out: Vascular cell adhesion molecule 1 (VCAM1), VCAM1 (gene 7412); experiment: BSK_CASM3C_VCAM1: BioMAP Diversity Plus: CASM3C Assay for Vascular cell adhesion molecule 1 (VCAM1) Biomarker Activity (AID 2283055); details: primary human coronary artery smooth muscle cells; actives raise or lower the signal;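 also: VCAM-1 protein level quantified by ELISA on the cells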
[16] = read-out: Collagen III, COL3A1 (gene 1281); experiment: BSK_hDFCGF_CollagenIII: BioMAP Diversity Plus: hDFCGF Assay for Collagen III Biomarker Activity (AID 2283056); details: primary human foreskin fibroblasts; actives raise or lower the signal
Procedure, shortened: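 Cells: human foreskin fibroblasts, primary. Dosing followed by 24 h incubation, then ELISA for collagen III. Both increases and decreases scored relative to DMSO.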

[17] = read-out: Epidermal growth factor receptor (EGFR), EGFR (gene 1956); experiment: BSK_hDFCGF_EGFR: BioMAP Diversity Plus: hDFCGF Assay for Epidermal growth factor receptor (EGFR) Biomarker Activity (AID 2283057); details: primary human foreskin fibroblasts; actives raise or lower the signal
Procedure, shortened: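 hDFCGF system, primary human foreskin fibroblasts; compound 24 h; EGFR measured by ELISA; DMSO = negative control/baseline; bidirectional fitting.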

[18] = read-out: Interleukin-8 (IL8), CXCL8 (gene 3576); experiment: BSK_hDFCGF_IL8: BioMAP Diversity Plus: hDFCGF Assay for Interleukin-8 (IL8) Biomarker Activity (AID 2283058); details: primary human foreskin fibroblasts; actives raise or lower the signal
Procedure, shortened: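 IL-8 levels from compound-treated primary human fibroblasts were read by ELISA at 24 h, with DMSO serving as baseline for bidirectional fitting.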

[19] = BSK_hDFCGF_Proliferation: Cell Proliferation Assessment in the BioMAP Diversity Plus: hDFCGF Assay (AID 2283059); details: primary human foreskin fibroblasts;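 also: curves fitted for both rise and fall of signal versus DMSO baseline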
Procedure, shortened: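 Steps: dose primary human dermal fibroblasts (foreskin); […] fix in 10% TCA; stain with 0.1% SRB; read 560 nm; fit gain or loss of signal against DMSO.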

Measured: AC50

CCNc1nc(NC(C)(C)C)nc(OC)n1
inactive: all assays above

C=CCCCCCCCCC=O
inactive: all assays above

O=C1CCCCCCCCCCC1
inactive: all assays above

COc1ccc(C(=O)c2ccccc2)c(O)c1
active: [13] 20 µM
inactive: all other assays above

C=CC(=O)OCC(C)OCC(C)OCC(C)OC(=O)C=C (configuration not stated)
active: [1] 16.1 µM | [4] 14.9 µM | [5] 25.2 µM | [7] 20 µM | [8] 20 µM | [9] 29.1 µM | [10] 5.95 µM | [11] 20 µM | [13] 2.28 µM | [14] 8.9 µM | [15] 15.3 µM | [16] 35.7 µM | [17] 33.4 µM | [18] 33.1 µM | [19] 6.25 µM
inactive: [2] | [3] | [6] | [12]

CC1(C)CC(O)CC(C)(C)N1[O]
inactive: all assays above

CC(Cl)COP(=O)(OCC(C)Cl)OCC(C)Cl (configuration not stated)
active: [8] 0.159 µM
inactive: all other assays above

Oc1ccc(/C=C/c2cc(O)cc(O)c2)cc1
active: [1] 13.6 µM | [8] 10.5 µM | [10] 15.9 µM | [13] 7.96 µM | [19] 17.5 µM
inactive: all other assays above

Reference: PubChem BioAssay (EPA / NIEHS)
